This is a sample that favours compounds with a hit; in the whole collection about 21% have one here.
MRP reversal – reversal of MRP1-mediated doxorubicin resistance, primary screen, H69AR cells, doxorubicin co-treatment | H69AR cells + 2 uM doxorubicin, CellTiter-Glo, 72 h | differential viability (reversal), % at 10 µM | 85,000 compounds, 0.04% hits;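 active = viability drop by adding the cancer drug above about 55%, with treated viability meeting a 40% cutoff, limit read from the data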;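 note: viability without doxorubicin minus viability with 2 µM doxorubicin for each compound; larger differential means the compound sensitizes cells more to doxorubicin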
CYP2C9 act – human CYP2C9 activators, primary screen, biochemical, luminescence; Cytochrome P450 2C9 (Homo sapiens), P11712; recombinant CYP2C9, luciferin-H conversion; hits give high values; factor 1 = untreated enzyme, 0 = blocked; activation factor at 5 µM; 96,000 compounds, 1.4% hits; AID 1024, 2008;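 active = activation factor of 2 or more for CYP2C9 at a 5 µM dose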;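 note: 0 = sulfaphenazole-blocked wells and 1 = vehicle-only wells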
CYP2C9 inhib – blockers of cytochrome P450 2C9 activity – biochemical, luminescence, ADME assay, primary screen. P11712. CYP2C9 Supersomes, luciferin-H conversion. inhibition, % at 5 µM. 96,000 compounds, 20% hits. AID 777, 2007;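 active = blocking of liver enzyme CYP2C9 beyond about 50% at 5 µM, limit read from the data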
CYP2C19 activ – human CYP2C19 activators, primary screen, biochemical, luminescence | Cytochrome P450 2C19 (Homo sapiens), P33261 | 96,000 tested, under 10 active | activation factor at 5 µM | recombinant CYP2C19, luciferin-H EGE luminescence; hits give high values; 0 = fully inhibited enzyme, 1 = untreated enzyme | AID 1025, 2008;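 active = activation factor of at least 2 at 5 µM in the primary screen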;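 note: 0 = wells with 2.5 mM tranylcypromine and 1 = vehicle-only wells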
Target sequence (P33261 whole entry, looked up): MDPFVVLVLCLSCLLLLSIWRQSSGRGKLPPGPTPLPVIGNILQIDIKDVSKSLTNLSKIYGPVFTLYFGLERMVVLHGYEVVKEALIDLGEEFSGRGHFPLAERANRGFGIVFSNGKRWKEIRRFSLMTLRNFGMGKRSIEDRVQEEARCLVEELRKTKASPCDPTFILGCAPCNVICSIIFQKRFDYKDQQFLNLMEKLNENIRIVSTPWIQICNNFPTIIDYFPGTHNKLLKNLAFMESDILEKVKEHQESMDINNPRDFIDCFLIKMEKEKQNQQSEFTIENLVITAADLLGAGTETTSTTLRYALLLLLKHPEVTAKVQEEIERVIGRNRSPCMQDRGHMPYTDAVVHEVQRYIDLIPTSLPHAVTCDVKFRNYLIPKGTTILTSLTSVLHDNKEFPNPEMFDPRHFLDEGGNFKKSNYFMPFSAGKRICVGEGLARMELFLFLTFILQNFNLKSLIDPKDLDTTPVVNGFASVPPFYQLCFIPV
CYP2C19 inhib – blockers of cytochrome P450 2C19 activity – biochemical, luminescence, ADME assay, primary screen | inhibition, % at 5 µM | 96,000 compounds, 21% hits | P33261 | CYP2C19 Supersomes, luciferin-H EGE luminescence, 30 min;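 active = CYP2C19 inhibition above a set limit at 5 µM in the primary screen, cut at about 50% in these data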;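 note: plate controls were negative control wells for no effect and 2.5 mM tranylcypromine positive control for full effect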
MRP1 act – H69AR viability gain despite doxorubicin, primary screen, MRP-1 activator project, H69AR cells, CellTiter-Glo; viability rescue; viability increase, % at 10 µM; 140,000 compounds, 0.61% hits; AID 799, 2007;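 active = viability gain under doxorubicin at or above a set limit, the compound median plus 3 SD, cut at about 4.7% in these data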;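 note: MRP-1 overexpressing cells given doxorubicin 25 µM after compound pretreatment; 18-22 h compound pretreatment then 72 h with doxorubicin before readout; 0% = doxorubicin-only wells and 100% = vehicle-treated cells without doxorubicin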
* hit, by the source's call; x = not tested or not shown.

SMILES	MRP reversal	CYP2C9 act	CYP2C9 inhib	CYP2C19 activ	CYP2C19 inhib	MRP1 act
Cc1cc(Cl)ccc1OCC(=O)N1CCCCC1	18	1	1	0.1	88*	0
Cc1ccnc(NS(=O)(=O)c2ccc(NC(=O)C34CC5CC(C)(CC(C)(C5)C3)C4)cc2)n1	19	0.4	58*	1	-1	1
Cc1ccc(-c2nc(CS(=O)CC(=O)NC3CCC(C)CC3)c(C)o2)cc1 (configuration not stated)	12	0.1	89*	0.3	67*	-1
CC(=O)c1cc(CN2C(=O)c3ccccc3C2=O)cs1	2	0.8	20	0	96*	-2
NC(=O)CSc1nnc(CCc2nc3ccccc3[nH]2)n1-c1ccccc1	-10	x	x	x	x	x
COC(=O)c1ccccc1NC(=O)CCS(=O)(=O)c1ccc(Br)s1	0	1.1	-6	0.4	62*	-4
O=C(NC1CCCCC1)C(c1ccc2ncccc2c1)N(Cc1ccc(F)cc1)C(=O)c1cccs1 (configuration not stated)	x	0.2	84*	0.3	66*	-4
Cc1nnsc1NC(=O)OCc1ccc(Cl)cc1Cl	x	0.6	44	0.3	71*	0
COc1ccc(C(=O)Nc2nc(-c3cccs3)cs2)cc1	4	0.6	41	0.7	25	-1
O=C(NCc1cccs1)c1nc2c(nnn2Cc2ccccc2Cl)c(=O)[nH]1	-24	x	x	x	x	-2
Nc1c2c(nc3ccn(-c4ccccc4)c(=O)c13)CCCCC2	6	1	-4	1	-4	4.9*
COC(=O)C(NNc1ccccc1C)(NC(=O)c1ccc(F)cc1)C(F)(F)F (configuration not stated)	x	0.5	54*	0.2	79*	-1
Nc1ccc(C(=O)OCCCc2nc3ccccc3[nH]2)cc1	5	0.8	19	0.5	51*	-2
COCCN(C(=S)Nc1ccc(OC)cc1)C1CCN(C(C)=O)CC1	x	x	x	x	x	-1
Cc1cc(C)n(/N=C/c2ccc(C(C)C)cc2)c(=O)c1C#N	x	x	x	x	x	0
COc1ccc(-c2[nH]ncc2-c2ccc(Cl)cc2)c(O)c1	-27	0.6	43	0.3	75*	-6
CCOC(=O)c1cccc(NC(=O)CN(C)S(=O)(=O)c2cnc[nH]2)c1	-10	0.1	94*	0.5	54*	0
Cn1c2c(c(=O)n(C)c1=O)C(c1cc3c(cc1Br)OCO3)CC(=O)N2 (configuration not stated)	12	1	-2	1.1	-14	0
N#Cc1c(C(F)(F)F)cc(-c2ccccc2)[nH]c1=O	x	0.4	58*	1.1	-10	-1
COc1ccc2nc(SCC(=O)Nc3ccc4sc(C)nc4c3)c(C#N)cc2c1	x	0.5	45	0.8	25	-5
O=C(C(Cc1ccccc1)n1cccc1)N1CCCCC1 (configuration not stated)	13	1.1	-6	0.6	45	-3
Cc1cc(C)c(S(=O)(=O)Nc2ccccc2-c2ccccc2)c(C)c1	x	x	x	x	x	0
O=C(Nc1cccc(OC(F)(F)F)c1)c1ccc(Br)o1	7	0.8	16	0.1	89*	-2
O=C(Nc1ccccc1)c1cc(Cl)nc2ccccc12	x	x	x	x	x	-3
CC(=O)c1cc2c(cc1NC(=O)CN1CCC(Cc3ccccc3)CC1)OCO2	35	0.1	87*	0.3	71*	-1
SMILES	MRP reversal	CYP2C9 act	CYP2C9 inhib	CYP2C19 activ	CYP2C19 inhib	MRP1 act
COc1ccc(OC)c(NC(=O)CSc2nnc(C)n2Cc2ccccc2)c1	2	0.7	29	0.1	87*	-3
Brc1c(CSc2nc3ccccc3o2)nc2ncccn12	19	1.3	-31	0.4	64*	-3
CSc1nccc(-c2nn(-c3ccc(C)cc3)ccc2=O)n1	-46	0.6	37	0.7	32	-2
O=C(c1ccc(Br)o1)N1CCN(c2ccc3nnc(-c4ccc(F)cc4)n3n2)CC1	-2	0.3	67*	0.8	16	-2
COCc1cc(C)nc(N2CCCCC2)c1C#N	17	x	x	x	x	0
COc1cc(C(c2nnnn2C(C)(C)C)N2CCN(c3nc4ccccc4s3)CC2)ccc1O (configuration not stated)	2	0	97*	0.4	61*	-3
CCOP(=O)(OCC)C(NCc1ccccc1)c1ccc(Br)cc1 (configuration not stated)	-2	0.9	14	0.5	54*	0
CCOC(=O)C1CCCN(C(=O)c2ccccc2Oc2ccccc2)C1 (configuration not stated)	15	0	99*	0.1	87*	-3
Cc1ccc(-n2c(-c3ccncc3)nnc2-c2cccs2)cc1	46	x	x	x	x	x
O=C(Nc1ccccc1-c1ccccc1)c1ccc(NC(=O)c2ccco2)cc1	10	0.5	48	0.5	53*	4
COc1ccccc1NC(=O)Nc1cc(NC(=O)Nc2ccccc2OC)c(C)nc1C	x	x	x	x	x	-4
Cc1cccc(OCCCC(=O)Nc2ccccc2C(F)(F)F)c1	x	1	4	0.7	34	0
O=C(NNc1c2ccccc2nc2ccccc12)c1ccc(O)cc1O	x	0.3	71*	0.3	66*	-3
CCN(CC)c1nc(N)c([N+](=O)[O-])c(NCCO)n1	x	x	x	x	x	-1
O=C(CCN1C(=O)c2ccccc2C1=O)Nn1cnnc1	-15	0.1	90*	1	-2	-1
C=CCNS(=O)(=O)CC12CCC(CC1=O)C2(C)C (configuration not stated)	-8	1	-4	0.9	6	-1
CCN(CC)S(=O)(=O)c1cccc(NC(=O)COc2ccc(Cl)cc2Br)c1	x	x	x	x	x	0
COCc1cc(C)nc(NCCc2ccccc2)c1C#N	11	1	4	0.5	52*	-5
CC(=O)NC1=NN(C(C)=O)C(C)(CS(=O)(=O)c2ccc3ccccc3c2)S1 (configuration not stated)	2	x	x	x	x	-2
Cc1cccc2cc(CN(CCCO)C(=O)Nc3cccc(Cl)c3)c(=O)[nH]c12	-14	0.2	81*	0.3	71*	-5
CC(=O)c1ccc(N(C(=O)Cc2c[nH]c3ccccc23)C(C(=O)NC2CCCCC2)c2cccs2)cc1 (configuration not stated)	x	0.4	58*	0.4	65*	-2
COc1ccc(-n2c(C)cc(C(=O)Cn3nc(C(=O)O)c4ccccc4c3=O)c2C)cc1	x	x	x	x	x	0

Screening results (PubChem BioAssay)
